# This is a sample that favours compounds with a hit; in the whole collection about 3.1% have one here.
# Statin myotox sup – suppression of simvastatin myotoxicity. C2C12 myotubes + simvastatin, ATP luminescence, 48 h; scaled: DMSO 0, geranylgeraniol control 100. rescue of ATP level, % at 7.49 µM. 330,000 tested, 0.78% active;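 active = mean ATP rescue above about 67%, or every replicate alone reaching that limit, limit read from the data, passing the limit was not always enough; inconclusive = no clear call, values can overlap the other calls; inactive = mean under the limit and some replicate under it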;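 also: myotubes were challenged with 10 µM simvastatin during compound exposure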
# Rtt109 HAT inh – inhibitors of Candida albicans Rtt109/Vps75 histone acetyltransferase. purified Rtt109/Vps75, ThioGlo CoA-SH fluorescence, 4 h. inhibition, % at 34.9 µM. 330,000 tested, 0.16% active. AID 540336;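 active = inhibition of at least 50% in every replicate; inconclusive = best replicate reaches 50% inhibition but some replicates fall short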
# Target sequence (Q5AAJ8 whole entry, looked up): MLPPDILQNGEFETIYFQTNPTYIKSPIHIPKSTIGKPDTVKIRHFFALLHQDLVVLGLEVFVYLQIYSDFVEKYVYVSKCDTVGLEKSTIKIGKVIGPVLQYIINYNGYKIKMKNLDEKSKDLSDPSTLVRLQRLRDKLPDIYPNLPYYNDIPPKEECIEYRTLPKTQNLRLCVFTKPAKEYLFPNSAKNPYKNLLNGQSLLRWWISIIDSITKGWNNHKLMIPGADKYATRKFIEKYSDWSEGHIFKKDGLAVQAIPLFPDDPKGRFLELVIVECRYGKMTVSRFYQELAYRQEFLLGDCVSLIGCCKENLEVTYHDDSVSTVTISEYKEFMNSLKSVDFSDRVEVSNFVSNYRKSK
# Wnt bcat act – activates Wnt/beta-catenin signaling in a reporter cell assay; activator, plate reader; activation, % at 9.35 µM; 300,000 tested, 1.2% active; in the data active = activation above about 30%, passing the limit was not always enough; inconclusive = no clear call, values can overlap the other calls;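 also: 0% = neutral control wells and 100% = positive control wells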
# esBAF inh – SWI/SNF esBAF complex inhibition | mouse ES cells, Bmi1-luciferase knock-in reporter, 24 h; 100% = twice the neutral-well signal | AID 602393 | reporter increase, % at 12.5 µM | 350,000 tested, 2% active; in the data active = activation above about 40%; inconclusive = no clear call, values can overlap the other calls;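 also: 0% = median of the plate's neutral control wells and 100% = double that signal; a rise in the Bmi1 reporter signal indicates esBAF inhibition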
# MITF TRPM1 HTS – increases MITF-driven TRPM1 promoter luciferase signal; SK-MEL-5 TRPM1-promoter luciferase, 24 h; % of positive control, neutral wells = 0; activation, % at 12.5 µM; 300,000 tested, 0.75% active;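 active = mean activation of at least 80% with every replicate also reaching 80%; inconclusive = mean reaches 80% but some replicate falls short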;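 also: 0% = neutral control wells and 100% = parthenolide positive control wells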
# The depositor's hits bear a star; ? = inconclusive; · = no result given.
SMILES,Statin myotox sup,Rtt109 HAT inh,Wnt bcat act,esBAF inh,MITF TRPM1 HTS
C[C@H](CO)N1C[C@H](C)[C@H](CN(C)S(=O)(=O)c2cn(C)cn2)OCCCC[C@H](C)Oc2ccc(NS(=O)(=O)c3cn(C)cn3)cc2C1=O,·,·,·,-2.0,·
O=C(CCOc1ccccc1)N1CCN(S(=O)(=O)c2cccs2)CC1,77.6*,-2.0,·,3.7,9.5
O=C(c1ccc(F)cc1)c1ccc(N2CCCC2)cc1,-0.6,2.0,5.1,65.3*,54.5
C/C(=N\NC(=O)c1ccc2ccccc2c1)c1cccs1,-13.7,-10.1,41.5*,5.0,38.4
COc1ccc(NC(=O)COC(=O)CN2C(=O)C3CC=CCC3C2=O)c([N+](=O)[O-])c1 (stereo not given),-2.0,-1.3,40.2*,-3.3,-7.6
O=C(C[C@H]1CC[C@H]2[C@@H](COC[C@H](O)CN2Cc2ccc(Cl)cc2)O1)Nc1nccs1,2.9,·,·,4.1,·
Cc1ccc(C)c(NC(=S)c2nc3ccccc3s2)c1,·,10.5,?,·,34.6
CCC(NC(=O)c1cncc(Br)c1)c1ccccc1 (stereo not given),12.1,-6.1,30.8*,-6.3,-3.4
O=Cc1cn(-c2ccccc2)nc1-c1cccc([N+](=O)[O-])c1,-6.7,·,0.8,58.8*,·
C[C@@H]1CN([C@H](C)CO)C(=O)c2cc(N(C)C)ccc2O[C@@H]1CN(C)S(=O)(=O)c1ccc(F)cc1,17.3,·,·,-4.1,·
O=C(NC1CCCC1)c1cc(-c2ccc(F)cc2)on1,-28.7,-14.0,-2.0,29.9,62.1
O=C(C[C@@H]1CC[C@H]2[C@@H](COC[C@H](O)CN2Cc2ccc(Oc3ccccc3)cc2)O1)Nc1nccs1,54.7,·,·,2.7,·
Nc1nonc1-c1nc2ccccc2n1Cc1ccc(F)cc1Cl,116.0*,-9.1,8.7,-5.1,9.2
Cc1cccc(N/N=C/c2ccncc2)c1,15.7,-8.2,13.3,37.2,129.1*
C/C(=N\Nc1ccccn1)c1ccc(C(C)C)cc1,-16.0,-3.2,4.5,63.9*,125.1*
Cc1noc(C)c1S(=O)(=O)Nc1ccc2c(c1)CC(=O)N([C@H](C)CO)C[C@@H](C)[C@@H](CN(C)S(C)(=O)=O)O2,3.1,·,·,3.4,·
Cc1noc(C)c1S(=O)(=O)Nc1ccc2c(c1)C(=O)N([C@H](C)CO)C[C@H](C)[C@@H](CN(C)Cc1ccc(C(F)(F)F)cc1)OCCCC[C@H](C)O2,·,·,·,10.9,·
O=C(NC1CCCC1)c1cc(-c2ccccc2Cl)on1,-8.3,-6.1,?,27.4,61.5
COc1cccc(-c2ccc3c(c2)O[C@@H](CN(C)C(=O)C2CC2)[C@@H](C)CN([C@H](C)CO)S3(=O)=O)c1,26.1,·,·,·,·
C/C=C/c1ccc([C@@H]2[C@H](CO)N(C(=O)NCCC)[C@H]2CNC(=O)C2CCC2)cc1,14.5,·,·,0.6,·
CCC(=O)NCCc1nc2cc(NC(=O)c3ccc(F)cc3)ccc2n1C,3.8,-17.3,28.7,39.2,93.3*
Cc1cc(N)n2ncc(-c3cccc(Br)c3)c2n1,-101.6,3.0,·,66.0*,66.0
C/C(=N\NC(=O)c1cccs1)c1ccc2ccccc2c1,-46.0,-0.3,9.4,52.3*,65.7
COc1ccc(/C=C/C(=O)Oc2ccc(/C=N/NC(=O)c3ccccc3)cc2)cc1OC,-2.5,-3.8,·,47.4*,0.6
O=C(/C=C\c1ccccc1OC(=O)c1ccccc1F)c1cc2ccccc2o1,6.7,7.2,-0.9,49.4*,22.8
SMILES,Statin myotox sup,Rtt109 HAT inh,Wnt bcat act,esBAF inh,MITF TRPM1 HTS
COc1ccc(NC(=O)N(C)C[C@@H]2Oc3ccc(NC(=O)CCN4CCOCC4)cc3C(=O)N([C@H](C)CO)C[C@H]2C)cc1,0.3,·,·,5.5,·
C/C(=N\NC(=O)c1ccncc1)c1cccs1,·,-0.6,-1.3,·,13.4
O=C(Nc1ccc2c(c1)OCCO2)c1ccccc1,-18.7,-1.3,·,-9.8,38.0
Cc1ccc(-c2oc3ccccc3c(=O)c2OCC(=O)O)cc1,5.1,-4.8,-0.6,-7.6,-1.2
COc1ccccc1NC(=O)/C=C\c1ccco1,-2.7,4.7,9.1,53.9*,31.5
O=C(Nc1ccncc1)c1ccc2ncsc2c1,-1.1,-3.7,-1.8,70.8*,28.7
C[C@H](CO)N1C[C@H](C)[C@H](CN(C)Cc2ccc(C(F)(F)F)cc2)Oc2c(NC(=O)Nc3cccc4ccccc34)cccc2C1=O,81.4*,·,·,8.7,·
CCN(C)c1ccc(/C=N\n2nnnc2N)cc1,·,-18.5,·,·,27.8
Cc1ccccc1C(=O)N=c1sccn1C,·,1.1,·,·,5.5
